Assay outcomes deposited in PubChem by National Center for Advancing Translational Sciences (NCATS).
A selection: hits, their analogues and other compounds. The true share with any hit is near 19%.
Pf growth 96h = P. falciparum growth inhibition at 96 hours | P. falciparum luciferase reporter growth, 96 h | Potency, µM (doses to about 28.7 µM), for the others: at the highest dose activity change, negative = inhibition, actives largely listed as inhibitors | 320,000 compounds, 6.9% hits | AID 504834; note: potency is the fitted concentration of half-maximal effect; % is set by controls: 0 for no effect and ±100 for the full control effect
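Two-generation exposure (96 h) targets delayed-death phenotype. Reporter parasites carrying integrated firefly luciferase, in red cells at 2% hematocrit and 0.05% parasitemia final, kept at 37 C, 5% CO2; luminescence loss indicates inhibition.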
Shiga inhibitor = Shiga toxin inhibition | Vero cells, Shiga toxin protein synthesis inhibition reporter | inhibition, % at 38.7 µM | 290,000 compounds, 9.2% hits | AID 2315; in the data active = inhibition mostly above about 28%, no sharp cut-off; inactive = mostly below about 43%; note: 0% is about no effect
Pf growth 48h = P. falciparum growth inhibition at 48 hours (one generation); 310,000 compounds, 5.9% hits; AID 504832; Potency, µM (titrated, usually from 28.7 µM), for inactives: at the highest dose activity change, negative = inhibition, hits mostly inhibitors; P. falciparum luciferase growth in erythrocytes, 48 h; note: potency is the fitted concentration of half-maximal effect; % is set by controls: 0 for no effect and ±100 for the full control effect
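A one-generation exposure of luciferase-tagged malaria parasites in RPMI 1640/Albumax erythrocyte culture, 37 C and 5% CO2. Inhibition is inferred from decreased luminescence after adding detection reagent.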
AMA1 RON2 block = inhibitors of Plasmodium falciparum AMA1-RON2 interaction | AlphaScreen AMA1-biotinylated RON2 peptide binding | Potency, µM (titrated, usually from 58.2 µM), for inactives: top-dose activity change, negative = inhibition, usual class: inhibitors | 360,000 compounds, 0.2% hits;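 note: potency is the fitted concentration of half-maximal effect; 0% = vehicle wells and -100% = peptide control; nearly all actives have a fitted effect of over 45% in size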
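AMA1 (3D7) with his tag at 25 nM final met compounds first, then biotinylated RON2 peptide at 25 nM; detection used donor plus acceptor beads, 10 µg/mL apiece, read by AlphaScreen after 30 min at room temperature.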
CHX counter = affects cycloheximide protein synthesis inhibition readout, counter-screen | AID 2314 | 300,000 compounds, 12% hits | max response, % | cell reporter, cycloheximide protein synthesis inhibition counterscreen; in the data active = max response mostly above about 13%, no sharp cut-off; inactive = mostly below about 14%; note: read at 38.3 µM for the half of the compounds with a filed dose; 0% is about no effect
SARS PLpro yeast = blocks SARS-CoV papain-like protease in a yeast assay; 330,000 compounds, 0.19% hits; AID 485353; Potency, µM (doses to about 32.9 µM), for the others: at the top dose activity, positive = growth rescue, usual class: activators; S. cerevisiae expressing SARS-CoV PLpro, growth rescue; calls by dose curve; note: potency is the fitted concentration of half-maximal effect; 0% is about no effect; nearly all actives have a fitted effect of over 55% in size
Active calls of the source: *; i = inactive; ? = inconclusive; . = no result given; [ ] = remark or other dose. Unless noted, calls come from the whole dose curve; as a rule, active = well fitted curve in the direction sought with a large enough effect; inconclusive = small, poorly fitted or top-dose-only effect, or another doubt; inactive = no such curve, though single readings can be large; an effect the other way counts as inactive or inconclusive.

SMILES	Pf growth 96h	Shiga inhibitor	Pf growth 48h	AMA1 RON2 block	CHX counter	SARS PLpro yeast
COc1ccc(C2CC2/C(=N/OC(=O)c2cccs2)c2ccccc2)cc1 (stereo unspecified)	.	44.8	-27.6%	-5.7%	28.8*	-26.5%
CCOCCn1c(=O)c2c(nc3n2CCCN3CCc2ccccc2)n(C)c1=O	14.7µM*	-2.1	?	3.7%	-0.8	3.5%
Cc1nnc(NC(=O)C2CCN(S(=O)(=O)c3ccc(F)c(Cl)c3)CC2)o1	14.7µM*	.	6.57µM*	44.3%	.	-15.4%
O=C(NNC(=O)c1cccs1)c1ccc(Cl)cc1	?	24.4	52.6%	-3.2%	19.0*	-1.8%
CCOc1ccc(-c2cc(C(=O)NCC3CCCO3)c3ccccc3n2)cc1 (stereo unspecified)	36.0%	65.1*	30.6%	-3.9%	23.9*	-13.0%
CC1(Cc2ccccc2Cl)C(=O)Nc2c(Cl)ccc(Cl)c21 (stereo unspecified)	.	.	.	-8.1%	.	.
Cc1nc2ncccn2c1-c1csc(Nc2ccc(O)cc2)n1	51.3%	33.2	?	?	11.7	0.1%
COc1ccc(C2=NOC(C(=O)Nc3cccc(O)c3)C2)cc1 (stereo unspecified)	5.22µM*	3.6	22.6%	-1.7%	11.0	1.3%
O=C(CCCCCn1nnc2ccccc2c1=O)Nc1ccccc1Cl	-15.7%	4.9	17.9%	6.7%	-6.4	1.4%
COc1cccc(-c2nc(-c3ccc(NC(=O)c4ccncc4)cc3)no2)c1	?	51.3	.	11.9%	-1.4	2.4%
CC(=O)Nc1cccc(NC(=O)c2cc([N+](=O)[O-])ccc2N2CCCCC2)c1	-86.0%	.	?	-1.4%	.	3.7%
CN1CCN(c2nnc(-c3ccc(F)cc3)c3ccccc23)CC1	-20.9%	3.5	?	-10.0%	-7.5	10.8%
CCCC(=O)N1CCC1(C)C(=O)Nc1ccc2scnc2c1 (stereo unspecified)	.	.	.	5.8%	.	.
CCOC(=O)Nc1nnc(Cc2ccc(Cl)c(Cl)c2)s1	0.3%	-2.7	-6.1%	47.2%	1.2	-0.8%
Cc1ccccc1-n1c(C)cc(/C=N/Nc2ccc([N+](=O)[O-])cn2)c1C	.	91.2*	?	-11.2%	36.2*	-5.5%
CC(Sc1nc2ccccc2c(=O)n1CC1CCCO1)C(=O)N(C)Cc1ccccc1 (stereo unspecified)	10.4µM*	.	?	4.5%	.	3.2%
CCOC(=O)c1c(NC(=O)Nc2cccc(Cl)c2)sc(C)c1C	.	5.2	?	-1.8%	6.4	-8.5%
CCOC(=O)c1cnn(-c2ccccc2)c1-n1cccc1C(=O)C(=O)Nc1ccccc1C(F)(F)F	14.7µM*	-15.2	13.1µM*	-13.9%	0.2	-8.6%
CC[n+]1c(/C=C/Nc2ccccc2)sc2ccccc21	-84.6%	-13.3	?	41.5%	-4.6	-7.1%
COCCCn1nnnc1SCC(=O)Nc1nc2ccccc2s1	-25.0%	-3.7	8.6%	-5.7%	10.5	1.6%
O=c1cc(-c2ccccc2)oc2ccc(Cl)cc12	.	.	.	25.2%	.	.
CN(CC(=O)Nc1cccc(F)c1)C(=O)c1ccc(-c2ccc(Cl)cc2)o1	1.65µM*	71.5*	1.85µM*	-0.7%	23.2*	-19.2%
O=C(CSCc1ccc(Cl)cc1)Nc1cccc(C(=O)O)c1	12.9%	52.0*	55.4%	15.7%	27.3*	-1.7%
Cc1ccc(-c2ccc(SCC(=O)N3CCCc4ccccc43)nn2)cc1	?	52.4*	31.9%	.	23.8*	-7.8%
CCOC(=O)[C@H]1[C@H]2COc3ccc(OC)cc3[C@@H]2N2C(=O)CN(Cc3ccc(Cl)cc3)C(=O)[C@@]12C	?	.	14.7µM*	-1.8%	.	0.9%
SMILES	Pf growth 96h	Shiga inhibitor	Pf growth 48h	AMA1 RON2 block	CHX counter	SARS PLpro yeast
COc1ccc(N(CCCN2C(=O)c3cccc4cccc(c34)C2=O)C(=O)c2ccncc2)cc1	1.47µM*	-14.7	2.33µM*	-9.6%	-1.4	0.8%
COc1ccc(-c2coc3c(CN4CCCCC4)c(O)c(CN4CCCCC4)c(O)c3c2=O)cc1	88.4%	-16.5	5.86µM*	.	-2.0	-0.3%
CNS(=O)(=O)c1cccc(C(=O)OCC(=O)c2cc(C)n(CC3CCCO3)c2C)c1 (stereo unspecified)	383.3%	.	295.1%	14.4%[11.6 µM]	.	1.3%
COc1ccc(CCNC(=O)c2ccc(CS(=O)(=O)c3ccc(Cl)cc3)o2)cc1OC	10.4µM*	-0.7	-48.0%	4.6%	-0.8	2.2%
CCOc1ccc(CCNC(=O)/C=C/c2ccco2)cc1OCC	?	4.0	-11.8%	-14.9%	6.2	-0.2%
CC(C)c1ccc(NC2CCCN(C(=O)c3ccsc3)C2)cc1 (stereo unspecified)	22.1%	-26.1	?	0.0%	-2.0	-2.5%
Cc1ccc(CN(C)C(=O)c2cc(COc3ccc(F)cc3Cl)on2)o1	25.1%	49.6*	0.0928µM*	4.4%	31.5*	-2.5%
COc1ccc2nc(Cl)c(C=O)c(N3CCOCC3)c2c1	.	.	.	17.3%	.	.
CC(/C=C1\SC(=S)N(c2ccc(C(=O)O)cc2)C1=O)=C\c1ccccc1	?	15.4	4.65µM*	-1.8%	-2.0	-0.8%
Cc1[nH][nH]c(=O)c1N=Nc1ccccc1Cl	21.8%	55.9*	0.3%	-6.5%	22.1*	-2.8%
Cc1ccc(CNC(=O)CCC(=O)N2CC(C)Oc3ccccc32)cc1 (stereo unspecified)	64.4%	1.5	4.3%	3.6%	-1.4	-3.0%
CCOc1ccc2nc(NC(=O)CSc3nc4ccccc4c(=O)n3Cc3ccco3)sc2c1	1.31µM*	-0.7	?	3.3%	-0.4	2.3%
Cc1ccc(NS(=O)(=O)c2ccc(C(=O)N3CC(C)OC(C)C3)cc2)cc1 (stereo unspecified)	13.1µM*	-24.5	?	-6.4%	-0.9	3.5%
c1ccc(-c2nc(-n3ccnc3)nc(-n3ccnc3)n2)cc1	2.33µM*	-16.4	8.28µM*	-17.5%	-0.5	-8.8%
O=C(Nc1ccc2nc3n(c(=O)c2c1)CCCCC3)C(=O)N1CCN(c2ccc(F)cc2)CC1	?	-1.8	?	-4.4%	-4.3	1.9%
CCOc1cccc(C(=O)NNC(=O)C2C3C=CC(C3)C2C(=O)O)c1 (stereo unspecified)	16.6%	28.3	9.6%	14.4%	19.6*	-1.5%
CCCC/C=C/C(NC(=O)c1ccc(-c2ccccc2)cc1)c1ccccc1 (stereo unspecified)	.	.	.	-0.8%	.	.
Cn1c(=O)c(=O)n(C)c2cc(S(=O)(=O)N3CCCC3C(=O)Nc3ccc(F)cc3)ccc21 (stereo unspecified)	?	4.8	?	5.0%	-3.0	3.4%
CCc1nn(CC(=O)NCCCN(C)Cc2ccccc2)c(=O)c2cc3sc(C)cc3n12	-23.9%	-5.2	-11.3%	-2.5%	-2.8	0.7%
COc1ccc(-c2[nH]ncc2CN2CCCC(C(=O)c3cccc(OC)c3)C2)cc1 (stereo unspecified)	2.7%	-7.7	-14.7%	-2.3%	-3.6	-0.6%
CCCCN1C(=O)NC(c2ccc(OC)cc2)C(C(=O)OCc2ccccc2)=C1C (stereo unspecified)	5.22µM*	17.1	?	8.9%	5.5	0.9%
Cc1cc(C)n(-c2ccc(Cl)c(C(=O)O)c2)n1	21.4%	45.9	72.7%	14.5%	44.0*	-0.4%
